Consider 61 compounds from PubChem BioAssay AID1626 (SRMLSC, 2009).

By inhibition is commonly meant the relative decrease from the control value, in per cent.

Each structure is given as a SMILES string. Values joined by “and” are separate entries in the source; they are usually repeats but may differ in a detail not shown here. Equal values may be shown once. The campaign covered roughly 220,000 compounds. About 2,000 (0.91%) were called active. Not shown: some 2% with an inconclusive outcome. A selection follows. Results with a measured potency or affinity are listed apart. Values without a mark were called inactive. No stated cut-off is given here; in the data, inconclusive means inhibition above about 80% without an active follow-up result; inactive means below that; test concentration not stated here.

A short description of the experiment: M. tuberculosis H37Rv growth inhibitors, H37Rv strain (AID 1626).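 Further: bacteria incubated seven days before Alamar blue readout; 0% = bacteria only wells and 100% = bacteria with antibiotic wells.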 The conditions noted are these: active compounds read high, concentration not given here.
As to `On1nnc2ccc(C(F)(F)F)cc21`, the inhibition was 0.915%.

For `S=C1NC2=C(CCCC2)C2(CCCCC2)N1`, the inhibition is 3.82%.

For the compound `Cc1cccc(C)c1OCc1nc2ccccc2[nH]1`, the inhibition was -5.31%.

As for `N=c1n(CCN2CCCCC2)c2ccccc2n1CC(O)c1ccc(Cl)c(Cl)c1` (stereo unspecified), the inhibition was 57.5%.

On to `N=c1n(CCN2CCOCC2)c2ccccc2n1CC(=O)c1ccc(Cl)c(Cl)c1`, for which the inhibition is 17.4%.

For the compound `Cc1ccc2nc(/C(C#N)=C\c3cc(O)ccc3[N+](=O)[O-])[nH]c2c1`, the inhibition was -7.37%.

Consider `N#C/C(=C\c1ccc(OC(=O)c2cccs2)cc1)c1nc2ccccc2[nH]1`, for which the inhibition is 28.1%.

Regarding `N#C/C(=C\c1ccc(OC(=O)c2ccc(Br)s2)cc1)c1nc2ccccc2[nH]1`, the inhibition is 66.1%.

As for `Cc1ccc2nc(/C(C#N)=C/c3ccc(-c4cccc([N+](=O)[O-])c4)o3)[nH]c2c1`, the inhibition is 1.74%.

For `CN(Cc1nc(Cc2cccc(C(F)(F)F)c2)no1)C1CC(C)(C)NC(C)(C)C1`, the inhibition was 4.06%.

For `COc1ccc(C(=O)NCC(=O)OCC(=O)NCCC2=CCCCC2)cc1`, the inhibition is 1.25%.

As for `CCN(CC)S(=O)(=O)c1ccc(-c2nnc(SCC(N)=O)n2CC)cc1`, the inhibition was -3.31%.

For the compound `CSc1ncc(CO)n1Cc1ccccc1`, the inhibition is -4.14%.

`O=C(O)c1ccc(CS(=O)(=O)Cc2ccccc2F)o1`: the inhibition is -18.6%.

`COc1ccc(-c2[nH]ncc2CN2CCN(c3ccc(F)cc3)CC2)cc1`: the inhibition is -12.3%.

In the case of `COc1ccc(-c2[nH]ncc2CN2CCCN(c3ccccc3)CC2)c(F)c1`, the inhibition is -1.64%.

For the compound `Cn1cnc([N+](=O)[O-])c1Nc1cccc(O)c1`, the inhibition was -3.69%.

On to `CC(=O)CSc1nc2ccc(Nc3nc(N4CCOCC4)nc(N4CCOCC4)n3)cc2s1`, for which the inhibition was 4.02%.

In the case of `Cc1cccc(Nc2nc(NCc3ccco3)nc(N3CCOCC3)n2)c1`, the inhibition was -1.15%.

Take `COc1ccc(Nc2nc(NCc3ccco3)nc(N3CCOCC3)n2)cc1`: the inhibition was -1.04%.

As for `O=C(CSc1nc2ccc(Nc3nc(N4CCCC4)nc(N4CCCC4)n3)cc2s1)NCc1ccco1`, the inhibition is 68.7%.

For `O=C(Cn1cc[n+](Cc2ccccc2)c1)c1ccc([N+](=O)[O-])cc1`, the inhibition was 14%.

`O=C(Cn1c[n+](CC(=O)c2ccc([N+](=O)[O-])cc2)cn1)c1ccc([N+](=O)[O-])cc1`: the inhibition was -5.51% and -5.64%.

On to `O=c1oc2cc([N+](=O)[O-])ccc2nc1/C=C(\O)c1cccc(Br)c1`, for which the inhibition is -3.89%.

For `Cc1ccc2oc(=O)c(/C=C(\O)c3sc(C)nc3C)nc2c1`, the inhibition was -8.77%.

In the case of `Cc1ccc2oc(=O)c(/C=C(\O)c3cccs3)nc2c1`, the inhibition was -2.1%.

As for `C/C(O)=C\c1nc2ccccc2oc1=O`, the inhibition is 75.9%.

Take `O=c1oc2cc([N+](=O)[O-])ccc2nc1/C=C(O)/C=C/c1ccccc1`: the inhibition is -2.36%.

Take `Cc1ccc2oc(=O)c(/C=C(\O)c3ccccc3)nc2c1`: the inhibition was -10.4%.

Take `Cc1ccc(/C(O)=C/c2nc3cc(C)ccc3oc2=O)cc1`: the inhibition was 16.9%.

For the compound `O=c1oc2ccccc2nc1/C=C(O)/C=C/c1ccc(F)cc1`, the inhibition was 63.9%.

For the compound `C=CCc1cc(OC)ccc1OCCOCCN1CCc2ccccc2C1`, the inhibition is 6.94%.

With `COc1cccc(CNc2ccc(F)c(Cl)c2)c1`, the inhibition was 12.1%.

As for `OCCC1CN(Cc2cccnc2)CCN1CCc1ccccc1` (stereo unspecified), the inhibition is -0.305%.

For the compound `O=C(C[n+]1cc(-c2ccc(F)cc2)n2c1CCC2)c1cccs1`, the inhibition is 0.03%.

Turning to `O=C(C[n+]1cc(-c2ccccc2)n2c1CCC2)OCc1ccccc1`, the inhibition was -7.15%.

As for `O=C(C[n+]1cc(-c2ccc(F)cc2)n2c1CCC2)OCc1ccccc1`, the inhibition was -9.6%.

On to `O=C(C[n+]1cc(-c2ccc(Cl)cc2)n2c1CCCCC2)c1ccccc1`, for which the inhibition was -4.68%.

Regarding `O=C(C[n+]1cc(-c2ccccc2)n2c1CCCCC2)c1ccc(Cl)cc1`, the inhibition was 18.6%.

Turning to `COc1ccc(-c2c[n+](CC(=O)N3c4ccccc4Sc4ccccc43)c3n2CCC3)cc1`, the inhibition is 78.6%.

Regarding `Cc1ccc(-c2c[n+](CC(=O)c3cccs3)c3n2CCC3)cc1`, the inhibition was 18.1%.

Consider `O=C(C[n+]1cc(-c2ccccc2)n2c1CCC2)c1cccs1`, for which the inhibition was -2.31%.

On to `O=C1CC(SCCc2nc3ccccc3[nH]2)C(=O)N1c1ccc(F)cc1` (stereo unspecified), for which the inhibition was -1%.

With `CS(=O)(=O)N(CC(=O)NC1CCCC1)Cc1ccc(Cl)cc1`, the inhibition was -2.78%.

On to `Cc1nc(Cl)c(C(=O)NC(C)(C)C)c(C)c1Cl`, for which the inhibition was -4.14%.

For the compound `COc1ccc(N2C(=O)CCC(C(=O)NCc3ccccn3)C2c2ccc(OC)c(OC)c2)cc1` (stereo unspecified), the inhibition is -14.1%.

As for `CC(=O)N1CCN(c2ccc([N+](=O)[O-])cc2C=C2C(=O)NC(=O)NC2=O)CC1`, the inhibition was 7.44%.

As to `CSc1nc2ccccc2n1CC(=O)Nc1ccccc1`, the inhibition was -4.24%.

Turning to `Cc1[nH]c2ccc(C(=O)OCCN(C)C)cc2c1C`, the inhibition was -4.75%.

`O=C(C[n+]1cc(-c2ccc(Cl)c(Cl)c2)n2c1CCC2)c1cccs1`: the inhibition was 3.68%.

On to `O=C(C[n+]1cc(-c2ccc(Cl)c(Cl)c2)n2c1CCC2)OCc1ccccc1`, for which the inhibition was 4.51%.

Regarding `CCOCCCNCc1ccc(OC)cc1`, the inhibition is -2.12%.

For `N#Cc1nc(-c2ccccc2F)oc1NCCc1ccccn1`, the inhibition was 4.27%.

For the compound `Cc1cc(C)cc(NC(=O)Nc2ccc3c(c2)N(C)C(=O)CS3)c1`, the inhibition was 1.91%.

On to `CCC1CCC/C1=N\NC(=O)c1cc(C)[nH]n1` (stereo unspecified), for which the inhibition was -7.04%.

In the case of `CC(C)(C)C(=O)COc1ccccc1[N+](=O)[O-]`, the inhibition is 0.09%.

Consider `NNC(=O)COc1ccccc1[N+](=O)[O-]`, for which the inhibition was -1.65%.

As to `CC(C)(Oc1ccc(Cl)cc1)C(=O)N/N=C/c1cn[nH]c1-c1ccccc1`, the inhibition was -0.17%.

In the case of `CC1CCC2(CC1)OCC1(CCC3(COC4(CCC(C)CC4)OC3)C1=O)CO2` (stereo unspecified), the inhibition is -1.15%.

`CCCCOc1ccc(C(=O)NCC(=O)NCC(=O)OCC)cc1`: the inhibition is 5.43%.

Regarding `CCOC(=O)CNC(=O)CNC(=O)c1ccc(OC)cc1`, the inhibition is -5.13%.
